In PubChem BioAssay (Tox21):
Inconclusive results are not listed. Calls of active or inactive are those of the source. Unless noted, the call rests on the fitted dose curve; in most records, active means well fitted curve in the direction sought with a large enough effect in the repeat runs; inconclusive means weak or mixed curves; inactive means no such curve, though single readings can be large; an effect the other way counts as inactive or inconclusive.

Experiments:
[1] = qHTS assay for small molecule agonists of the p53 signaling pathway (AID 651631; calls by dose curve; further: potency means the concentration at half of the fitted maximal effect; nearly all actives have a fitted effect of over 15% in size)
How it was run: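 HCT-116 p53RE-bla reporter line, 16 h compound treatment at 37 °C, then fluorescence after 2 h with B/G FRET substrate.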

[2] = qHTS assay for small molecule agonists of the p53 signaling pathway - cell viability (AID 651633; calls by dose curve; further: nearly all actives have a fitted effect of over 30% in size; further: potency means the concentration at half of the fitted maximal effect)
How it was run: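 Viability counter-read: CellTiter-Glo luminescence (30 min, room temperature) in the same p53RE-bla plates. These plates had been exposed to compounds for 16 h at 37 C.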

[3] = qHTS assay for small molecule disruptors of the mitochondrial membrane potential - cell viability (AID 720634; calls by dose curve;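 further: human HepG2 liver cancer cells; nearly all actives have a fitted effect of over 20% in size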)
How it was run: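 Cells: HepG2, 2,000/well, attached overnight. Compound 1 hr, 37 C/5% CO2. +m-MPI dye, +CellTiter-Glo 30 min RT. Readout: luminescence (ATP).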

[4] = qHTS assay to test for compound auto fluorescence at 590 nm (red) in HepG2 cells (AID 720674)
How it was run: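 We screened compounds on adherent HepG2 cells, incubating them for an hour at 37 C in 5% CO2 before reading emission at 590 nm under 540 nm excitation; values reflect equivalence to Rose Bengal sodium fluorescence.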

[5] = qHTS assay to test for compound auto fluorescence at 535 nm (green) in HepG2 cells (AID 720675)
[6] = qHTS assay to test for compound auto fluorescence at 460 nm (blue) in HEK293 cells (AID 720678)
How it was run: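 Blue-channel (Ex/Em 405/460 nm) intensity measured in HEK293 cultures after overnight compound exposure at 37C; signal expressed relative to triamterene. Cells plated 2,000 per well in 10% dialyzed FBS medium and allowed 4-5 hr to attach.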

[7] = qHTS assay to test for compound auto fluorescence at 590 nm (red) in HEK293 cells (AID 720679)
How it was run: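 Red-channel autofluorescence (Ex/Em 540/590 nm; Rose Bengal sodium reference) was measured after overnight 37C, 5% CO2 exposure of attached HEK293 cells, 2,000 per well in medium with 10% dialyzed FBS.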

[8] = qHTS assay to test for compound auto fluorescence at 535 nm (green) in HEK293 cells (AID 720680)
[9] = qHTS assay to test for compound auto fluorescence at 460 nm (blue) in HEK293 cell free culture (AID 720681)
How it was run: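 Blue fluorescence (Ex 405/Em 460 nm, triamterene-equivalent) was read immediately after pin transfer of compound or DMSO into medium (DMEM, 10% FBS) without cells.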

[10] = qHTS assay to test for compound auto fluorescence at 535 nm (green) in HEK293 cell free culture (AID 720682)
How it was run: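 Steps: dispense DMEM/10% FBS into empty wells; pin in compound or DMSO; measure fluorescence at 485/535 nm. Values are fluorescein equivalents.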

[11] = qHTS assay to test for compound auto fluorescence at 590 nm (red) in HEK293 cell free culture (AID 720683)
How it was run: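 Red-channel autofluorescence of compounds in culture medium (DMEM, 10% FBS), no cells, measured at 540/590 nm. Rose Bengal sodium is the reference fluorophore for equivalence.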

[12] = qHTS assay to test for compound auto fluorescence at 590 nm (red) in HepG2 cell free culture (AID 720684)
How it was run: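 Plate contents were MEM with 10% FBS plus test compound or DMSO, no cells. Fluorescence was recorded with 540 nm excitation and 590 nm emission.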

[13] = qHTS assay to test for compound auto fluorescence at 460 nm (blue) in HepG2 cell free culture (AID 720685)
How it was run: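 Compound (23 nL) or DMSO pinned into cell-free MEM with 10% FBS; blue fluorescence read at 405/460 nm excitation/emission, expressed as auto-fluorescence equivalency to triamterene.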

[14] = qHTS assay to test for compound auto fluorescence at 460 nm (blue) in HepG2 cells (AID 720687)
How it was run: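 Blue-channel autofluorescence (Ex/Em 405/460 nm, triamterene-equivalent) was measured after 1 hr compound exposure at 37 C, 5% CO2. Cells were HepG2, plated overnight at 37 C in MEM plus 10% FBS.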

[15] = target: Glucocorticoid receptor (Homo sapiens) (UniProt P04150); experiment: qHTS assay to identify small molecule agonists of the glucocorticoid receptor (GR) signaling pathway (AID 720691; active means well fitted activation curve with a large enough effect in the signal ratio in the repeat runs, not every such curve was filed as active; the % refers to the signal ratio); conditions: GR-bla HeLa, beta-lactamase reporter ratio, 18 h; activation: at 62.4 µM (top of the series) unless noted
Sequence of Glucocorticoid receptor (Homo sapiens) (P04150 whole entry, looked up): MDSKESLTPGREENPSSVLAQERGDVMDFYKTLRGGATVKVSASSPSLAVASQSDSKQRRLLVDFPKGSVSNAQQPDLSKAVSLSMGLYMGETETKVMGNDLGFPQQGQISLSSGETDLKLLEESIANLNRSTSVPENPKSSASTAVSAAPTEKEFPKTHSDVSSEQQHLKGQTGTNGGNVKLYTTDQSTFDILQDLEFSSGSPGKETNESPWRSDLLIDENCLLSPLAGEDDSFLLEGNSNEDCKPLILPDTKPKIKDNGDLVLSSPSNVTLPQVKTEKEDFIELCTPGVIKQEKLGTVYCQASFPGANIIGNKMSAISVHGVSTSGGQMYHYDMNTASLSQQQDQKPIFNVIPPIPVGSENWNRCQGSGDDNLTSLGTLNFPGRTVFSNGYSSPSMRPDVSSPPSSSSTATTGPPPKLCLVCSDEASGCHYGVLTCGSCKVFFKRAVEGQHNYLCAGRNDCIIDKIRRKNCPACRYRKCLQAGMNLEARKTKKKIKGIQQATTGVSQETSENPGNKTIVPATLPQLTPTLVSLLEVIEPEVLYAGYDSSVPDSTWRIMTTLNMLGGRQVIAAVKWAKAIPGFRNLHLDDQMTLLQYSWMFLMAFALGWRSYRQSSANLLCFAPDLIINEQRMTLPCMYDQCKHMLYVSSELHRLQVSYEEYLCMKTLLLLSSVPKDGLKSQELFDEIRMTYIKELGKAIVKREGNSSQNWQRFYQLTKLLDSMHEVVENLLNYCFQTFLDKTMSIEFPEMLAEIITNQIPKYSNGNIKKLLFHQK
How it was run: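 Fluorescence intensity from LiveBLAzer B/G FRET substrate (2 h, room temperature) reports beta-lactamase expression driven by the glucocorticoid response element in GR-bla HeLa cells after 18 h compound exposure at 37 C.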

[16] = qHTS assay for small molecules that induce genotoxicity in human embryonic kidney cells expressing luciferase-tagged ATAD5 (AID 651632); further: nearly all actives have a fitted effect of over 15% in size
How it was run: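 ATAD5-luc HEK293T, 2,000 cells/well; cpd or DMSO pin-transferred; 16 hr, 37C/5% CO2; Amplite 30 min RT; luminescence.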

[17] = qHTS assay for small molecules that induce genotoxicity in human embryonic kidney cells expressing luciferase-tagged ATAD5 - cell viability (AID 651634; calls by dose curve; further: nearly all actives have a fitted effect of over 25% in size; further: potency means the concentration at half of the fitted maximal effect)
How it was run: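 Fluorescence from CellTiter-Fluor, reporting protease activity within live cells, served as the viability read-out. HEK293T cells carrying luciferase-tagged ATAD5 had been treated with compound for 15.5 hr at 37C.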

[18] = qHTS assay to test for compound auto fluorescence at 535 nm (green) in HepG2 cell free culture (AID 720686)
[19] = target: Glucocorticoid receptor (Homo sapiens) (UniProt P04150); experiment: qHTS assay to identify small molecule antagonists of the glucocorticoid receptor (GR) signaling pathway (AID 720692; active means well fitted inhibition curve with a large enough effect in the signal ratio in the repeat runs, not every such curve was filed as active; the % refers to the signal ratio)
How it was run: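 HeLa GR-bla cells; cmpd + dex 5 nM final, 18 h 37 C; LiveBLAzer B/G FRET substrate 2 h RT; fluorescence intensity read. Antagonist mode, qHTS.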

[20] = qHTS assay for small molecule disruptors of the mitochondrial membrane potential (AID 720635)
How it was run: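 Mitochondrial membrane potential tracked with Mito-MPS dye, red aggregates (ex 540/em 590 nm) against green monomers (ex 490/em 535 nm). Compound treatment 1 hr at 37C, dye 30 min in HepG2.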

Measured: Potency

COc1ccc(-c2nc3ccc(C4=NNC(=O)CC4C)cc3[nH]2)cc1 (configuration not stated)
active: [1] 11.9 µM
not listed: [16] | [17] | [18] | [19] | [20]
inactive: all other assays above

OC(CN1CCC(Cc2ccc(F)cc2)CC1)c1ccc(Cl)cc1 (configuration not stated)
not listed: [1] | [20]
inactive: all other assays above

COCC(C)OC(C)=O (configuration not stated)
not listed: [1] | [5] | [15]
inactive: all other assays above

CCCCCCCCCc1ccc(OCCOCCO)cc1
active: [2] 29.8 µM | [17] 18.8 µM
not listed: [1] | [19] | [20]
inactive: all other assays above
